Screening results: PubChem, The Scripps Research Institute Molecular Screening Center
Sampled rows, rich in hits. Any-hit rate of the full collection: about 1.1%.
GALR2 antag: GALR2 (human) receptor antagonism | GALR2-expressing cells, antagonist mode | inhibition, % at 4 µM | actives 0.39% (n = 140,000) | O43603; in the data active = inhibition above about 27%;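 note: cells stimulated with galanin 1-16 at roughly its EC80; 0% = agonist challenge control and 100% = basal control without agonist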
S1P2 agonist: S1P2 (human) receptor agonism | O95136 | S1P2-expressing cell line, agonist reporter read-out | activation, % at 4.5 µM | actives 0.46% (n = 97,000) | AID 729; in the data active = activation above about 16%;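 note: 0% = vehicle low control and 100% = maximal reference agonist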
Target sequence (O95136 whole entry, looked up): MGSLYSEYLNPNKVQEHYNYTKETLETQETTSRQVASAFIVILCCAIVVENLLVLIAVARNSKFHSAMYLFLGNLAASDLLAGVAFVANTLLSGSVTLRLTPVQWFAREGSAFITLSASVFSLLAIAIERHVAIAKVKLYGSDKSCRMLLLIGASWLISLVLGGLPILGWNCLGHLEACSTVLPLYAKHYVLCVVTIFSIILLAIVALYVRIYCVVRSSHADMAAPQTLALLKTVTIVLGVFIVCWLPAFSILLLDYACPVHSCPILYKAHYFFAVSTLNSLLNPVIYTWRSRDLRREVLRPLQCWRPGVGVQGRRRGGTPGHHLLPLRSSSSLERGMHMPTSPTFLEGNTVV
GALR2 ag: GALR2 (human) receptor agonism | activation, % (concentration not given with the values) | GALR2-expressing cells, agonist activation read-out | O43603 | actives 0.48% (n = 140,000); in the data active = activation above about 5%, passing the limit was not always enough;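 note: 0% = vehicle buffer wells and 100% = reference agonist at full effect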
S1P2 blocker: blocks the human S1P2 receptor. actives 0.21% (n = 97,000). cell-based S1P2 antagonist assay, inhibition at 5 uM. inhibition, % at 5 µM; in the data active = inhibition above about 45%;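 note: CRE beta-lactamase reporter cells expressing human S1P2 stimulated with S1P; 0% = agonist at EC80 alone and 100% = agonist plus reference antagonist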
GALR2 agon conf: GALR2 (human) agonism confirmed. shares compounds with GALR2 ag. GALR2-expressing cells, agonist activation. activation, % at 5.6 µM. actives 10% (n = 460). AID 864; in the data active = activation above about 8.4%;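 note: 0% = buffer-only vehicle wells and 100% = full reference agonist response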
BLA act counter: counter-screen for GALR2 agonists: beta-lactamase reporter activators; CHO NFAT-bla reporter, beta-lactamase FRET activation; actives 10% (n = 460); shares compounds with GALR2 ag; activation, % at 5.6 µM;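 active = activation above the screen-wide mean activation plus 3 SD, cut at about 8% in these data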;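 note: 0% = DMSO with PBS wells and 100% = thapsigargin positive control wells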
* = called active by the depositor.

For CCC(C)C(NC(=O)c1ccccc1NC(=O)c1ccc(OC)cc1)C(=O)NCc1ccco1 (stereo unspecified) the results were GALR2 antag 1, S1P2 agonist 0, GALR2 ag 14*, S1P2 blocker 6, GALR2 agon conf 7 and BLA act counter 4.
COC(=O)C/C=C/[C@@H](C)[C@@H](/C=N/OC[C@@H](C)[C@H](OCc1ccccc1)C(C)C)NS(=O)(=O)c1ccc(C)cc1 was read as GALR2 antag 4 and GALR2 ag 0.
Screening O=C(Nc1ccc2nc(-c3ccco3)c(-c3ccco3)nc2c1)NC1CC1 returned GALR2 antag 7, S1P2 agonist -2, GALR2 ag -1 and S1P2 blocker -28.
CC1CCN(c2ccccc2NC(=S)NC(=O)c2ccc(-c3cccc([N+](=O)[O-])c3)o2)CC1 was read as GALR2 antag 8, S1P2 agonist -3, GALR2 ag 21*, S1P2 blocker 9, GALR2 agon conf -1 and BLA act counter -1.
`O=C(CNC(=O)c1ccc(-c2ccccc2)cc1)OCc1c(F)cccc1Cl` gave GALR2 antag -4 and GALR2 ag -2.
Cc1ccc(NC(=O)CCC(=O)O)cc1F was read as GALR2 antag 7, S1P2 agonist -4, GALR2 ag -3 and S1P2 blocker -11.
Screening CC(C)(C)C(=O)NC(=S)Nc1cc(C(F)(F)F)ccc1N1CCOCC1 returned GALR2 antag 0, S1P2 agonist 3, GALR2 ag 8, S1P2 blocker -47, GALR2 agon conf 0 and BLA act counter 3.
Screening Nc1c(C(=O)Nc2ccc(S(=O)(=O)N3CCCC3)cc2)sc2nc3ccc(OC(F)(F)F)cc3cc12 returned GALR2 antag 6, GALR2 ag 18*, GALR2 agon conf 7 and BLA act counter 2.
For Cc1cccn2c(=O)c(/C=C(\C#N)S(=O)(=O)c3ccccc3)c(N3CCC(C(N)=O)CC3)nc12 the results were GALR2 antag -2, S1P2 agonist -2, GALR2 ag -1 and S1P2 blocker 0.
CN(CC(O)CON=C1c2ccccc2-c2ccccc21)S(=O)(=O)c1ccc(Br)cc1 (stereo unspecified) was read as GALR2 antag -12, GALR2 ag 11*, GALR2 agon conf 0 and BLA act counter 1.
For COc1ccc(Nc2cc(C(=O)NCc3ccco3)c3ccccc3n2)cc1 the results were GALR2 antag 10, GALR2 ag 9.7*, GALR2 agon conf 6 and BLA act counter 4.
For COc1ccc(-c2n[nH]c(C)c2-c2cc(OC)ccc2O)cc1 the results were GALR2 antag -10, S1P2 agonist -3, GALR2 ag 9, S1P2 blocker -5, GALR2 agon conf 0 and BLA act counter 1.
`CCN(CC(=O)NC)S(=O)(=O)c1ccc(Br)cc1` gave GALR2 antag 1, S1P2 agonist -5, GALR2 ag -2 and S1P2 blocker -22.
`CCOC(=O)c1ccc(NC(=O)c2ccccc2[N+](=O)[O-])cc1` gave GALR2 antag 0 and GALR2 ag -1.
For Cc1ccc(NC(=O)CN2CCCN(S(=O)(=O)c3ccc(Br)s3)CC2)cc1 the results were GALR2 antag -3, S1P2 agonist -3, GALR2 ag 8, S1P2 blocker -12, GALR2 agon conf 0 and BLA act counter -1.
CCOC(=O)c1sc2ccc(S(=O)(=O)N3CC(C)CC(C)C3)cc2c1N (stereo unspecified) was read as GALR2 antag 11 and GALR2 ag -2.
FC(F)(F)c1cc(-c2ccccc2)nc(N2CCCCCC2)n1 was read as GALR2 antag -19, S1P2 agonist -5, GALR2 ag 0 and S1P2 blocker 6.
For COc1ccc(N=Cc2c(O)[nH]c3ccccc23)cc1 the results were GALR2 antag 10, S1P2 agonist -7, GALR2 ag -2 and S1P2 blocker -3.
For Cc1csc(NC(=O)c2cc3c(s2)-c2ccccc2OC3)n1 the results were GALR2 antag 4, S1P2 agonist -1, GALR2 ag 9, S1P2 blocker -6, GALR2 agon conf 3 and BLA act counter 6.
For CC(C)Cn1c(-c2ccc(Cl)cc2)cnc1SCC(=O)N1CCOCC1 the results were GALR2 antag -1, S1P2 agonist -2, GALR2 ag 21*, S1P2 blocker 30, GALR2 agon conf -1 and BLA act counter -1.
CCn1c(=O)cc(OCC(=O)Nc2cccc(C)n2)c2ccccc21 was read as GALR2 antag 6, S1P2 agonist 1, GALR2 ag 120*, S1P2 blocker -8, GALR2 agon conf -1 and BLA act counter -1.
For COCCN1C=C(C(=O)OC)C(c2cc(Br)c(OC)c(OC)c2)C(C(=O)OC)=C1 the results were GALR2 antag 6, S1P2 agonist 10, GALR2 ag 10, S1P2 blocker -23, GALR2 agon conf 1 and BLA act counter 4.
CCOc1cccc(SCc2noc(C(=O)NCCOC)c2C(=O)O)c1 was read as GALR2 antag -3, S1P2 agonist -9, GALR2 ag 59*, S1P2 blocker 8, GALR2 agon conf 0 and BLA act counter 1.
`O=C(Cn1c(=O)oc2cc(S(=O)(=O)N3CCCCCC3)ccc21)NC1CCCCCCC1` gave GALR2 antag 13, S1P2 agonist -5, GALR2 ag -3 and S1P2 blocker 3.
CCN1C(=C2C(=O)c3ccccc3C2=O)C=Cc2ccccc21 was read as GALR2 antag -4, S1P2 agonist -5, GALR2 ag -1 and S1P2 blocker -14.
CCOC(=O)Cn1c(=NC(=O)c2cccs2)sc2cc(C(=O)OC)ccc21 was read as GALR2 antag -1, GALR2 ag 14*, GALR2 agon conf -1 and BLA act counter -2.
Screening CCOC(=O)c1ccc(NC(=S)N2CCSC2c2ccc(Br)cc2)cc1 (stereo unspecified) returned GALR2 antag -2, GALR2 ag 17*, GALR2 agon conf 17* and BLA act counter 38*.
For CC(Cc1ccccc1)C(=O)N[C@@H](CO)Cc1ccccc1 (stereo partly specified) the results were GALR2 antag -5, GALR2 ag 23*, GALR2 agon conf -1 and BLA act counter -1.
`Cc1ccc(Cl)cc1N1CCN(CC(=O)NC2CCCc3ccccc32)CC1` (stereo unspecified) gave GALR2 antag -10 and GALR2 ag 0.
Screening O=C(Cc1ccc(F)cc1)Oc1ccc(C(=S)N2CCCC2)cc1 returned GALR2 antag -1 and GALR2 ag 0.
COc1ccc(-n2nc(C(=O)Nc3ccc4c(c3)OCO4)c3ccccc3c2=O)c(OC)c1 was read as GALR2 antag 5 and GALR2 ag -2.
For CCOCC(=O)Nc1nnc(COC)s1 the results were GALR2 antag -2, S1P2 agonist -4, GALR2 ag 0 and S1P2 blocker 1.
Screening COc1ccccc1[C@@H]1C(c2cccc(Cl)c2)=NN(c2ccc(Br)cc2)[C@H]1C(=O)N1CCOC1=O returned GALR2 antag -4, GALR2 ag 18*, GALR2 agon conf 23* and BLA act counter 46*.
O=C(NCC(c1cccnc1)N1CCOCC1)Nc1ccccc1 (stereo unspecified) was read as GALR2 antag -9, S1P2 agonist -5, GALR2 ag -4 and S1P2 blocker 13.
`CCOC(=O)c1sc(C(=O)OCC)c(OCCO)c1OCCO` gave GALR2 antag 0, S1P2 agonist -15, GALR2 ag -1 and S1P2 blocker 16.
